Data as given in the supplement of paper PMC6089552.
Hit rate of the full screen: of about 3,200 compounds, about 300 (9.4%) showed activity. Many of the other results were omitted from the sample, so actives are more common in it than they were.

System: A673/TR/shEF
Experiment: cell viability (LOESS-normalised, relative to median of negative controls) (log2 ratio); higher = more viable cells (less compound effect), active = hit call of the paper (over 3 MAD below the median)
Conditions: treatment time: 72 h
How it was run: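 A673/TR/shEF Ewing sarcoma cells were plated at 1,500 per well in 384-well plates and cultured with or without doxycycline, added 24 h before compounds, to induce EWS-FLI1 shRNA knockdown. Library compounds at two or more concentrations, alongside DMSO controls, were applied for three days. Cell viability was measured by CellTiter-Glo luminescence on an Envision reader. Readings were LOESS-corrected per plate, divided by the median of negative controls and log2-transformed, and hits were wells lying at least three median absolute deviations from the median of all screened wells.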

[1] = 0.25 µM, library screen: screen2, EWS-FLI1 expression: high (no doxycycline)
[2] = 0.25 µM, library screen: screen2, EWS-FLI1 expression: low (doxycycline-induced shRNA knockdown)
[3] = 2.5 µM, library screen: screen2, EWS-FLI1 expression: high (no doxycycline)
[4] = 2.5 µM, library screen: screen2, EWS-FLI1 expression: low (doxycycline-induced shRNA knockdown)
[5] = 0.25 µM, library screen: screen1, EWS-FLI1 expression: high (no doxycycline)
[6] = 0.25 µM, library screen: screen1, EWS-FLI1 expression: low (doxycycline-induced shRNA knockdown)
[7] = 2.5 µM, library screen: screen1, EWS-FLI1 expression: high (no doxycycline)
[8] = 2.5 µM, library screen: screen1, EWS-FLI1 expression: low (doxycycline-induced shRNA knockdown)
[9] = 0.103 µM, library screen: screen3, EWS-FLI1 expression: high (no doxycycline)
[10] = 0.103 µM, library screen: screen3, EWS-FLI1 expression: low (doxycycline-induced shRNA knockdown)
[11] = 0.308 µM, library screen: screen3, EWS-FLI1 expression: high (no doxycycline)
[12] = 0.308 µM, library screen: screen3, EWS-FLI1 expression: low (doxycycline-induced shRNA knockdown)
[13] = 0.926 µM, library screen: screen3, EWS-FLI1 expression: high (no doxycycline)
[14] = 0.926 µM, library screen: screen3, EWS-FLI1 expression: low (doxycycline-induced shRNA knockdown)
[15] = 2.8 µM, library screen: screen3, EWS-FLI1 expression: high (no doxycycline)
[16] = 2.8 µM, library screen: screen3, EWS-FLI1 expression: low (doxycycline-induced shRNA knockdown)
[17] = 8.3 µM, library screen: screen3, EWS-FLI1 expression: high (no doxycycline)
[18] = 8.3 µM, library screen: screen3, EWS-FLI1 expression: low (doxycycline-induced shRNA knockdown)
[19] = 25 µM, library screen: screen3, EWS-FLI1 expression: high (no doxycycline)
[20] = 25 µM, library screen: screen3, EWS-FLI1 expression: low (doxycycline-induced shRNA knockdown)
[21] = 0.025 µM, library screen: screen1, EWS-FLI1 expression: high (no doxycycline)
[22] = 0.025 µM, library screen: screen1, EWS-FLI1 expression: low (doxycycline-induced shRNA knockdown)
[23] = 25 µM, library screen: screen1, EWS-FLI1 expression: high (no doxycycline)
[24] = 25 µM, library screen: screen1, EWS-FLI1 expression: low (doxycycline-induced shRNA knockdown)
[25] = 0.025 µM, library screen: screen2, EWS-FLI1 expression: high (no doxycycline)
[26] = 0.025 µM, library screen: screen2, EWS-FLI1 expression: low (doxycycline-induced shRNA knockdown)
[27] = 25 µM, library screen: screen2, EWS-FLI1 expression: high (no doxycycline)
[28] = 25 µM, library screen: screen2, EWS-FLI1 expression: low (doxycycline-induced shRNA knockdown)

Measured: cell viability (log2)

Fc1cccc(CN(C2=NCCN2)c2c(Cl)cccc2Cl)c1
inactive: [1] 0.243 | [2] 0.118 | [3] 0.138 | [4] 0.0968

CC(=O)/C=C/C1C(C)(O)CCC2C(C)(C)CCCC21C (centres undefined)
inactive: [5] 0.0886 | [6] 0.136 | [7] 0.148 | [8] 0.139

COc1cccc(C(=O)NCCN2CCN(c3ccc(Cl)cc3)CC2)c1
inactive: [1] 0.184 | [2] 0.2 | [3] 0.0849 | [4] 0.0867

Cc1nc(Nc2ncc(C(=O)Nc3c(C)cccc3Cl)s2)cc(N2CCN(CCO)CC2)n1
inactive: [9] -0.00181 | [10] -0.0394 | [11] -0.125 | [12] -0.364
active: [13] -0.395 | [14] -0.907 | [15] -0.393 | [16] -1.27 | [17] -0.457 | [18] -1.34 | [19] -0.706 | [20] -1.33

O=C(O)c1cn(-c2ccccc2)nc1-c1ccc(F)cc1
inactive: [5] 0.0839 | [6] -0.00121 | [7] 0.0458 | [8] -0.135

NC(N)=NCCNS(=O)(=O)c1cccc2cnccc12
active: [7] -0.325 | [23] -0.105
inactive: [21] 0.216 | [22] 0.0306 | [5] 0.259 | [6] 0.000334 | [1] 0.159 | [2] 0.0697 | [8] 0.117 | [3] 0.11 | [4] 0.0282 | [24] 0.0777

CNCCNS(=O)(=O)c1cccc2cnccc12
inactive: [21] 0.0336 | [22] 0.0964 | [5] 0.0201 | [6] 0.0846 | [1] 0.191 | [2] 0.0995 | [7] -0.0144 | [8] 0.076 | [3] 0.114 | [4] 0.037 | [23] -0.0615 | [24] -0.521

NCCNS(=O)(=O)c1cccc2cnccc12
active: [7] -0.101
inactive: [21] 0.261 | [22] -0.0195 | [5] 0.263 | [6] -0.0436 | [1] 0.125 | [2] 0.144 | [8] 0.0153 | [3] 0.077 | [4] 0.0865 | [23] -0.0355 | [24] 0.14

O=S(=O)(NCCNC/C=C/c1ccc(Br)cc1)c1cccc2cnccc12
inactive: [21] 0.026 | [22] 0.000211 | [5] 0.096 | [6] 0.0474 | [1] 0.108 | [2] 0.000615 | [7] 0.0846 | [8] -0.0121 | [3] 0.194 | [4] 0.0705 | [23] 0.00409 | [24] 0.217

C[C@@H]1CC[C@@]2(OC1)O[C@H]1C[C@H]3[C@@H]4CC[C@@H]5C[C@@H](O)CC[C@]5(C)[C@H]4CC[C@]3(C)[C@H]1[C@@H]2C
inactive: [5] 0.0641 | [6] 0.0518 | [7] 0.077 | [8] 0.0287

CSc1nnc(-c2ccccc2)c(-c2ccccc2)n1
inactive: [5] 0.103 | [6] 0.00324 | [7] 0.0984 | [8] 0.0395

COc1cc(OC)c2c(c1)O[C@H](c1cc(OC)c(OC)c(OC)c1)[C@H](OC(=O)c1cc(OC)c(OC)c(OC)c1)C2
inactive: [5] 0.0414 | [6] 0.0159 | [7] 0.0705 | [8] -0.00627

CC1OC(OC2C(O)COC(OC3C(C)OC(OC4C(OC(=O)C56CCC(C)(C)CC5C5=CCC7C8(C)CCC(OC9OC(CO)C(O)C(O)C9O)C(C)(C)C8CCC7(C)C5(C)CC6O)OCC(O)C4O)C(O)C3O)C2O)C(O)C(O)C1O (centres undefined)
inactive: [5] 0.0486 | [6] 0.0258 | [7] 0.0372 | [8] 0.223

COC(=O)c1c(C)c2c(c(C)c1OC)OC(=O)c1c(C)c(Cl)c(OC)c(Cl)c1O2
inactive: [5] 0.0616 | [6] 0.043 | [7] 0.0828 | [8] 0.0347

C[C@H]1O[C@@H](n2cc(F)c(=O)[nH]c2=O)[C@H](O)[C@@H]1O
active: [5] -0.21 | [7] -1.24 | [3] -0.257 | [27] -2.97 | [28] -0.654
inactive: [25] 0.0333 | [26] 0.0231 | [6] 0.08 | [1] -0.00269 | [2] 0.0834 | [8] -0.0424 | [4] 0.0331

Cc1cn([C@H]2C=C[C@@H](CO)O2)c(=O)[nH]c1=O
inactive: [9] -0.00295 | [10] 0.0515 | [1] 0.197 | [2] 0.032 | [11] -0.0178 | [12] 0.0223 | [13] 0.0714 | [14] 0.0163 | [3] 0.101 | [4] 0.0899 | [15] 0.0507 | [16] 0.0197 | [17] 0.102 | [18] 0.0821 | [19] 0.0208 | [20] 0.0668

O=c1[nH]c(=O)n([C@H]2C[C@H](O)[C@@H](CO)O2)cc1C(F)(F)F
active: [19] -0.362
inactive: [9] 0.105 | [10] 0.105 | [5] -0.0346 | [6] 0.0988 | [11] 0.134 | [12] 0.147 | [13] 0.108 | [14] 0.0588 | [7] 0.0509 | [8] 0.029 | [15] 0.0746 | [16] 0.0921 | [17] 0.0584 | [18] 0.048 | [20] 0.124

O=c1[nH]c(=O)n([C@H]2C[C@H](O)[C@@H](CO)O2)cc1F
active: [5] -1.07 | [1] -0.231 | [11] -0.266 | [13] -0.534 | [7] -1.48 | [3] -0.805 | [15] -0.621 | [17] -0.85 | [27] -0.944 | [19] -1.03
inactive: [25] 0.0911 | [26] 0.0185 | [9] 0.0528 | [10] 0.0374 | [6] 0.23 | [2] 0.103 | [12] 0.079 | [14] 0.0595 | [8] 0.156 | [4] 0.138 | [16] 0.0813 | [18] 0.0595 | [28] -0.0409 | [20] 0.0541

CCCCCOC(=O)Nc1nc(=O)n([C@@H]2O[C@H](C)[C@@H](O)[C@H]2O)cc1F
inactive: [9] 0.057 | [10] 0.111 | [11] 0.147 | [12] 0.143 | [13] 0.154 | [14] 0.121 | [15] 0.179 | [16] 0.14 | [17] 0.166 | [18] 0.0924 | [19] 0.195 | [20] 0.124

Cc1cn([C@H]2C[C@H](N=[N+]=[N-])[C@@H](CO)O2)c(=O)[nH]c1=O
active: [5] -0.142 | [7] -1.07 | [8] -0.798
inactive: [25] 0.0606 | [26] 0.0603 | [6] -0.108 | [1] 0.183 | [2] 0.0909 | [3] 0.12 | [4] 0.103 | [27] 0.0992 | [28] 0.0558

O=c1[nH]c(=O)n([C@H]2C[C@H](O)[C@@H](CO)O2)cc1Br
inactive: [1] 0.238 | [2] 0.0517 | [3] 0.037 | [4] 0.0646

CCc1cn([C@H]2C[C@H](O)[C@@H](CO)O2)c(=O)[nH]c1=O
inactive: [25] 0.0952 | [26] 0.0914 | [5] 0.152 | [6] 0.0662 | [1] 0.0236 | [2] 0.0662 | [7] 0.079 | [8] 0.152 | [3] 0.176 | [4] 0.0177 | [27] -0.0289 | [28] 0.0946

Cc1cn([C@@H]2C[C@@H](O)[C@H](CO)O2)c(=O)[nH]c1=O
inactive: [9] 0.207 | [10] 0.0457 | [11] 0.0611 | [12] 0.118 | [13] 0.128 | [14] 0.0817 | [15] 0.203 | [16] 0.115 | [17] 0.177 | [18] 0.101 | [19] 0.139 | [20] 0.167

O=c1[nH]c(=O)n([C@H]2C[C@H](O)[C@@H](CO)O2)cc1/C=C/Br
inactive: [1] 0.184 | [2] 0.138 | [3] 0.072 | [4] 0.108

O=C(O)c1cc(=O)c(O)c2c(O)c(O)ccc2c1
inactive: [5] 0.0685 | [6] 0.0312 | [7] 0.157 | [8] 0.0783

Fc1cccc(CN2CCN(Cc3ccco3)CC2)c1
inactive: [5] 0.0188 | [6] 0.159 | [7] 0.104 | [8] 0.135

C=CCCCCCCCCCCCC=CC(O)COC(C)=O (centres undefined)
inactive: [5] -0.0116 | [6] 0.0382 | [7] 0.137 | [8] 0.0541

CC12CCC(=O)C=C1CCC1C2C(O)CC2(C)C1CCC2(O)C(=O)COC(=O)CCC(=O)O (centres undefined)
inactive: [1] 0.252 | [2] 0.0354 | [3] 0.189 | [4] 0.145

CCSCCOC(=O)C1=C(C)NC2=C(C(=O)CC(C)(C)C2)C1c1coc2ccccc2c1=O (centres undefined)
inactive: [5] 0.0909 | [6] 0.0763 | [7] 0.107 | [8] 0.00786

CCOc1ccc2nc(SC)nc(C)c2c1
inactive: [5] 0.0636 | [6] 0.0768 | [7] 0.137 | [8] -0.103
